This note sets out measurements from PubChem BioAssay (Tox21).

“And” between values parts separate entries of the source, which are not always exact repeats. Equal entries are not always repeated. Inconclusive results are not listed. Some compounds were tested as several samples or in several runs, with calls that do not always agree. The source made the active and inactive calls. Unless noted, calls follow the shape of the dose curve; as a rule, active = well fitted curve in the direction sought with a large enough effect in the repeat runs; inconclusive = weak or mixed curves; inactive = no such curve, though single readings can be large; an effect the other way counts as inactive or inconclusive.

For test [1], the target named is Progesterone receptor (Homo sapiens) (UniProt P06401). Nature of the test: qHTS assay to identify small molecule antagonists of the progesterone receptor (PR) signaling pathway (AID 1346795; active = well fitted inhibition curve with a large enough effect in the signal ratio in the repeat runs, not every such curve was filed as active; the % refers to the signal ratio; also: potency is read from the fitted curve at half-maximal effect). An outline of the steps:
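Antagonist mode with agonist R5020 at 1 nM final and 16 hr incubation at 37C. Reporter was beta-lactamase driven by UAS in HEK293T (PR-UAS-bla), 2% charcoal-stripped serum; signal from LiveBLAzer FRET substrate, 2 hr at room temperature.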
A general note: qHTS replaces the single test concentration by a dilution series.

The nature of test [2]: qHTS assay to identify small molecule agonists of the progesterone receptor (PR) signaling pathway - cell viability counter screen (AID 1346799; calls by dose curve; also: nearly all actives have a fitted effect of over 45% in size; also: potency is read from the fitted curve at half-maximal effect). An outline of the steps: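 Cytotoxicity measured by CellTiter-Glo luminescence (30 min, RT) in the same wells as the PR beta-lactamase agonist read. Those HEK293T cells had 16 h compound treatment at 37 C in 2% charcoal-stripped FBS medium.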

The nature of test [3]: qHTS assay to identify small molecule agonists of the TGF-beta/Smad signaling pathway - cell viability counter screen (AID 1346829). Also: top concentration of the series differs between compounds; nearly all actives have a fitted effect of over 45% in size. The essentials: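 Tox21 qHTS format: SBE-bla HEK 293T cells treated with DMSO-dissolved compounds for 5 hr; CellTiter-Glo luminescence after 30 min at room temperature.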
The nature of test [4]: qHTS assay to identify small molecule agonists of the TGF-beta/Smad signaling pathway (AID 1346859; active = well fitted activation curve with a large enough effect in the signal ratio in the repeat runs, not every such curve was filed as active; the % refers to the signal ratio; also: series mostly up to about 77 µM). An outline of the steps: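 Fluorescence (ex 405 nm; em 460 and 530 nm) was read 2 h after LiveBLAzer FRET substrate at RT. The preceding compound treatment of overnight-plated SBE-bla HEK293T cells lasted 5 h at 37 C.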
The target in test [5] is Thyrotropin-releasing hormone receptor (Homo sapiens) (UniProt P34981). The test is described as follows: qHTS assay to identify small molecule antagonists of the thyrotropin-releasing hormone receptor (TRHR) signaling pathway (AID 1346877; active = well fitted inhibition curve with a large enough effect in the repeat runs, not every such curve was filed as active; also: series mostly up to about 51 µM). The essentials:
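Antagonism is measured as suppression of the calcium response to 1 nM TRH in TRHR-HEK293 cells that have been dye-loaded for 2 h at 37 °C after overnight plating. Each compound is tested at 15 concentrations in triplicate.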

Test [6] shares this target. The test is described as follows: qHTS assay to identify small molecule agonists of the thyrotropin-releasing hormone receptor (TRHR) signaling pathway (AID 1346891; calls by dose curve; also: series mostly up to about 58 µM). The essentials:
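Agonist-mode intracellular calcium readout: kinetic fluorescence over 3 min at 1 s intervals after compound addition to TRHR-HEK293 cells (18 h seeded, 2 h dye-loaded at 37 C). Fifteen concentrations, triplicates.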

Test [7] can be described thus: Caspase-3/7 induction in HepG2 cells by small molecules, qHTS assay (AID 1346978). Also: nearly all actives have a fitted effect of over 15% in size. An outline of the steps: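 Wild-type HepG2 cells, 2,000/well, settled 5 hr at 37 C and 5% CO2, then compound-treated for 17 hr; caspase-3/7 activity read by luminescent Caspase-Glo 3/7 after 30 min at room temperature.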
Test [8] can be described thus: Caspase-3/7 induction in CHO-K1 cells by small molecules, qHTS cell viability counter screen (AID 1346979). Also: nearly all actives have a fitted effect of over 35% in size. Also: potency is read from the fitted curve at half-maximal effect. The essentials: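 Cytotoxicity counter screen: CellTiter-Fluor added to compound-treated wild-type CHO-K1 cells at 16 h (37C, 5% CO2), fluorescence measured 1 h later; same wells as caspase-3/7 measurement.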
Test [9] is described as follows: Caspase-3/7 induction in CHO-K1 cells by small molecules, qHTS assay (AID 1346980). Also: nearly all actives have a fitted effect of over 15% in size. An outline of the steps: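 Wild-type CHO-K1 cells exposed to compounds for 17hr at 37 C, 5% CO2. Caspase-3/7 activity then measured by Caspase-Glo 3/7 luminescence after 30min at room temperature.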
Test [10] in a line: Caspase-3/7 induction in HepG2 cells by small molecules, qHTS cell viability counter screen (AID 1346981). Also: nearly all actives have a fitted effect of over 30% in size. Also: potency is read from the fitted curve at half-maximal effect. As to activity change, negative = cytotoxicity: series mostly up to about 92 µM. An outline of the steps:
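Cell viability is measured as a cytotoxicity counter screen alongside the Caspase-Glo 3/7 readout in identical wells. Wild-type HepG2 cells are treated with test compounds for 16 hr at 37 C before CellTiter-Fluor addition and a 1-hr incubation.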

Test [11] concerns the target Nuclear receptor subfamily 1 group I member 2 (Rattus norvegicus) (UniProt Q9R1A7). Nature of the test: Rat pregnane X receptor (rPXR) activation by small molecules, qHTS assay (AID 1346983). Also: nearly all actives have a fitted effect of over 20% in size. To be noted: rPXR luciferase reporter cells, One-Glo luminescence, 24 h; stronger effect = higher value. The essentials:
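Cell-based rPXR activation assay: rPXR cells, 2,000 per well, rested 5hr at 37 C, then exposed to compounds in DMSO for 24 hr at 37 C. Luciferase activity read by One-Glo luminescence after 30 min at room temperature.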

Test [12] addresses Nuclear receptor subfamily 1 group I member 2 (Homo sapiens) (UniProt O75469). The test is described as follows: Human pregnane X receptor (PXR) activation by small molecules, qHTS assay (AID 1346985). Also: nearly all actives have a fitted effect of over 40% in size. An outline of the steps:
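DPX-2 cells (HepG2 co-transfected with a PXR response element and a CYP3A4-promoter luciferase construct) were seeded at 2,000 per well, rested 5 hr at 37C, then exposed to DMSO-dissolved compounds for 24 hr. Activation was read as luciferase luminescence.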

Test [13] deals with Cytochrome P450 2C19 (Homo sapiens) (UniProt P33261). Nature of the test: Cytochrome P450 Family 2 Subfamily C Member 19 (CYP2C19) small molecule antagonists: luciferase reporter qHTS assay (AID 1671197). Also: nearly all actives have a fitted effect of over 65% in size. Also: potency is read from the fitted curve at half-maximal effect. As to activity change, negative = inhibition: series mostly up to about 120 µM. The essentials: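 Relative luminescence units recorded 20 min after the detection reagent stopped a 1 h, 37C CYP2C19 reaction on proluciferin substrate, which was started by NADPH regeneration following 10 min room-temperature compound preincubation; ketoconazole positive control.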
In general terms: A reporter such as luciferase makes a cellular process visible.

Test [14] deals with Cytochrome P450 2C9 (Homo sapiens) (UniProt P11712). Nature of the test: Cytochrome P450 Family 2 Subfamily C Member 9 (CYP2C9) small molecule antagonists: luciferase reporter qHTS assay (AID 1671198). Also: nearly all actives have a fitted effect of over 50% in size. Also: potency is read from the fitted curve at half-maximal effect. As to activity change, negative = inhibition: series mostly up to about 120 µM. An outline of the steps:
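P450-Glo proluciferin substrate with CYP2C9 enzyme; 10 min RT preincubation, then NADPH regeneration 1 h at 37C; luciferin detection reagent 20 min RT, luminescence in relative luminescence units.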

Test [15] is described as follows: qHTS assay to identify small molecule antagonists of the TGF-beta/Smad signaling pathway - cell viability counter screen (AID 1346824). Also: nearly all actives have a fitted effect of over 50% in size. An outline of the steps:
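SBE-bla HEK 293T cells, incubated overnight, then compound plus 0.25 ng/mL TGF-beta1 (stock added) for 5 hr at 37 C. Viability was read in the same wells by CellTiter-Glo luminescence after 30 min at room temperature.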

Test [16] concerns the target Nuclear receptor subfamily 1 group I member 2 (Homo sapiens) (UniProt O75469). Nature of the test: Human pregnane X receptor (PXR) small molecule agonists, qHTS assay (AID 1346982). Also: nearly all actives have a fitted effect of over 35% in size. Also: potency is read from the fitted curve at half-maximal effect. The essentials:
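Cells: HepG2 stably carrying PXR-Luc. Medium held 5% charcoal-stripped FBS. Compounds in DMSO added after 5 hr plating, incubated 24 hr, then luminescence quantified with ONE-Glo.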

Test [17] deals with Cytochrome P450 2D6 (Homo sapiens) (UniProt P10635). The test is described as follows: Cytochrome P450 Family 2 Subfamily D Member 6 (CYP2D6) small molecule antagonists: luciferase reporter qHTS assay (AID 1671196). Also: nearly all actives have a fitted effect of over 50% in size. Also: potency is read from the fitted curve at half-maximal effect. As to activity change, negative = inhibition: series mostly up to about 120 µM. The essentials: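 Enzyme and proluciferin substrate were first combined with test chemical for 10 min at room temperature. Adding NADPH regeneration solution started a 1 h reaction, stopped with luciferin detection reagent and read by luminescence 20 min later.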

A short description of test [18]: Human pregnane X receptor (PXR) small molecule agonists, qHTS cell viability counter screen (AID 1346977). Also: nearly all actives have a fitted effect of over 50% in size. An outline of the steps: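 Same-well viability read: CellTiter-Fluor added after 23 hr compound exposure, fluorescence measured 1 hr later. Cells were PXR-Luc HepG2 seeded at 2,000/well in 5% charcoal-stripped FBS medium, rested 5 hr before dosing at 37 C.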

Test [19] concerns the target Nuclear receptor subfamily 1 group I member 2 (Homo sapiens) (UniProt O75469). Nature of the test: CYP3A4 induction through human pregnane X receptor (PXR) by small molecules, qHTS assay (AID 1346984). Also: nearly all actives have a fitted effect of over 40% in size. The essentials:
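Quantitative HTS in DPX-2 cells, i.e. HepG2 transfected with PXR response element and CYP3A4-promoter luciferase. Compounds in DMSO incubated 24hr at 37C; then P450-Glo CYP3A4 substrate, 3uM final, 3hr; One-Glo luminescence.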

The nature of test [20]: qHTS assay to identify small molecule antagonists of the progesterone receptor (PR) signaling pathway - cell viability counter screen (AID 1346798). An outline of the steps:
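Cytotoxicity read as CellTiter-Glo luminescence (30 min, room temperature) in the same wells as the beta-lactamase readout. HEK293T PR-UAS-bla cells in charcoal-stripped 2% FBS received compound and R5020, then 16 h at 37C, 5% CO2.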
% is scaled to controls: 0 for no effect and ±100 for the full control effect.

Chain of Nuclear receptor subfamily 1 group I member 2 (Homo sapiens) (O75469 whole entry, looked up): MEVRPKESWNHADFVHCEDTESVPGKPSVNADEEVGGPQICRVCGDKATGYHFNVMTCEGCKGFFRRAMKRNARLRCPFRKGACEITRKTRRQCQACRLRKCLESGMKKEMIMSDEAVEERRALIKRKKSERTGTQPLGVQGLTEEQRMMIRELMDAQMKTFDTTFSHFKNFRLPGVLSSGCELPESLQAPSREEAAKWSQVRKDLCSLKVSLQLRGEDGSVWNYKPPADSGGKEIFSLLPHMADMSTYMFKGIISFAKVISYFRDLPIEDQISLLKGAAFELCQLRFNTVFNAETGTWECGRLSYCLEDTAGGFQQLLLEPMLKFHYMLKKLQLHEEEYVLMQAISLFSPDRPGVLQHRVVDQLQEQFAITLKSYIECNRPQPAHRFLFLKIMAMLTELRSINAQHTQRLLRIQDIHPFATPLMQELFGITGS
Chain of Progesterone receptor (Homo sapiens) (P06401 whole entry, looked up): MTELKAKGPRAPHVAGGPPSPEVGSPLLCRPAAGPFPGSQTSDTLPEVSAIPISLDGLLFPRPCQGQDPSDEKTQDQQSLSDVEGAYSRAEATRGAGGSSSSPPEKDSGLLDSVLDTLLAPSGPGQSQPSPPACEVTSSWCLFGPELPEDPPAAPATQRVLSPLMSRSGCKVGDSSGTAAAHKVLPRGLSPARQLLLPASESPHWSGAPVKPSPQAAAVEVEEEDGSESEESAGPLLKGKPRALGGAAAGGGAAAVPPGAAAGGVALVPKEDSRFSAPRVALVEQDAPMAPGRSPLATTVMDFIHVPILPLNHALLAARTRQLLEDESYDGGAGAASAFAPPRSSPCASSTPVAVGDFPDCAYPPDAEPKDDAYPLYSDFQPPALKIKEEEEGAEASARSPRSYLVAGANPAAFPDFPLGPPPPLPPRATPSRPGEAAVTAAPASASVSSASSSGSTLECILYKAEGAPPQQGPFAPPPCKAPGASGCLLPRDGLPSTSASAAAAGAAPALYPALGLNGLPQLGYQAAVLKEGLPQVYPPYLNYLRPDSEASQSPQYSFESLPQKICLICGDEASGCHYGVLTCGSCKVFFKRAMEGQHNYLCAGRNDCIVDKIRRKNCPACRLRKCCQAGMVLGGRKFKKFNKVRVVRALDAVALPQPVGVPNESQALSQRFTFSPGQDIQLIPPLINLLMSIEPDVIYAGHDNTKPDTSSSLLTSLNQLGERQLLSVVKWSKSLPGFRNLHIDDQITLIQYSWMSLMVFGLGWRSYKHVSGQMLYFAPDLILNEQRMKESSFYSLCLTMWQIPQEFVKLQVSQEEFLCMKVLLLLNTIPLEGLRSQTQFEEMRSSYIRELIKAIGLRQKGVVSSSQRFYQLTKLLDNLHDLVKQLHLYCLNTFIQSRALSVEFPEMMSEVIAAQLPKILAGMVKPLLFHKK
Chain of Thyrotropin-releasing hormone receptor (Homo sapiens) (P34981 whole entry, looked up): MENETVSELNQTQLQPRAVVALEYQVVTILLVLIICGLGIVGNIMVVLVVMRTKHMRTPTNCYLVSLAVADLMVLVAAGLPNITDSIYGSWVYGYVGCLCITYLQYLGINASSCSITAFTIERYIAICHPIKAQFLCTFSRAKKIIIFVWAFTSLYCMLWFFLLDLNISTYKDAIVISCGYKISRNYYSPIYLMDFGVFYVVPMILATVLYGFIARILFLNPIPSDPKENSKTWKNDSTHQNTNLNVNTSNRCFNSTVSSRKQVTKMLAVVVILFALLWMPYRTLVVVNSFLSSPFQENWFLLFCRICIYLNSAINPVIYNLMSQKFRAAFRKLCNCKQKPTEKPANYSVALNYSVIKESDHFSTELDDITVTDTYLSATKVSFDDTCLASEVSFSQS
Chain of Cytochrome P450 2D6 (Homo sapiens) (P10635 whole entry, looked up): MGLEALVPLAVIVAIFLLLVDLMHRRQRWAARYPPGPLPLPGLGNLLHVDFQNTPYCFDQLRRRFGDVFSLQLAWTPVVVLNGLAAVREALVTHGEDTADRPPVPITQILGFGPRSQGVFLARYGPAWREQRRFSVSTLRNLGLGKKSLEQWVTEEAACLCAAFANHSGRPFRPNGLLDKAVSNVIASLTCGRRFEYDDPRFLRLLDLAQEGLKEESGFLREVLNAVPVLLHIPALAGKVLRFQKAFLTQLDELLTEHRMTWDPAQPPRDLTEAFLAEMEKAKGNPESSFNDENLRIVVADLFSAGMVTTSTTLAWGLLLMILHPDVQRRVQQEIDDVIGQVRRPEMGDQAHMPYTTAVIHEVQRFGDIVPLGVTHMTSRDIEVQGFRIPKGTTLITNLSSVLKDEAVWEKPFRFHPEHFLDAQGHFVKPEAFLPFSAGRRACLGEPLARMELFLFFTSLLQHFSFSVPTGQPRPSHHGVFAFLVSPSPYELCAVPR
Chain of Cytochrome P450 2C9 (Homo sapiens) (P11712 whole entry, looked up): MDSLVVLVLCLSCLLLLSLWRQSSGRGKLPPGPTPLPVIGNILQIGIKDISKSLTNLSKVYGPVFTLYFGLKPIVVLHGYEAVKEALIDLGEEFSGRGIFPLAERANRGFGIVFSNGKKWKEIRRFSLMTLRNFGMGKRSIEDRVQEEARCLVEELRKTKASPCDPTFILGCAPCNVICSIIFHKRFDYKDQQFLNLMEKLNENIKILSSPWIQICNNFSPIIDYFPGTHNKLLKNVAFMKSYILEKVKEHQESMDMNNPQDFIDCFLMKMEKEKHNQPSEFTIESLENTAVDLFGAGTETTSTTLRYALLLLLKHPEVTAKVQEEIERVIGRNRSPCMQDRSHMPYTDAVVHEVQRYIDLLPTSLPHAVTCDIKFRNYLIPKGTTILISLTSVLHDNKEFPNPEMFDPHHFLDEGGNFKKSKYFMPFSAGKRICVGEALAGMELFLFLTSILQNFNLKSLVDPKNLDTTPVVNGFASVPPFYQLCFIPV
Chain of Cytochrome P450 2C19 (Homo sapiens) (P33261 whole entry, looked up): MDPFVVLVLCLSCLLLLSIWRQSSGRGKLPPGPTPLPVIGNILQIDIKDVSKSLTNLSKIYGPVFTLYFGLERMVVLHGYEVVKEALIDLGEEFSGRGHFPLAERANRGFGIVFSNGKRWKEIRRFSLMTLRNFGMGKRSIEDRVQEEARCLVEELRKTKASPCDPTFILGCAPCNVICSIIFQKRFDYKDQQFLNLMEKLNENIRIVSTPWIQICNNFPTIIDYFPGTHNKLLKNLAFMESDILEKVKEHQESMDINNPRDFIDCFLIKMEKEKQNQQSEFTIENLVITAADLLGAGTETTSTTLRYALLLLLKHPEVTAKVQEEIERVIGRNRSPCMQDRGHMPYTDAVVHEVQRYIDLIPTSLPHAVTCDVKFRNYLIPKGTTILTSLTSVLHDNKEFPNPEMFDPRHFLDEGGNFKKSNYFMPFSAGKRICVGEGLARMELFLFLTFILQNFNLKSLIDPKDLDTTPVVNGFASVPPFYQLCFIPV
Chain of Nuclear receptor subfamily 1 group I member 2 (Rattus norvegicus) (Q9R1A7 whole entry, looked up): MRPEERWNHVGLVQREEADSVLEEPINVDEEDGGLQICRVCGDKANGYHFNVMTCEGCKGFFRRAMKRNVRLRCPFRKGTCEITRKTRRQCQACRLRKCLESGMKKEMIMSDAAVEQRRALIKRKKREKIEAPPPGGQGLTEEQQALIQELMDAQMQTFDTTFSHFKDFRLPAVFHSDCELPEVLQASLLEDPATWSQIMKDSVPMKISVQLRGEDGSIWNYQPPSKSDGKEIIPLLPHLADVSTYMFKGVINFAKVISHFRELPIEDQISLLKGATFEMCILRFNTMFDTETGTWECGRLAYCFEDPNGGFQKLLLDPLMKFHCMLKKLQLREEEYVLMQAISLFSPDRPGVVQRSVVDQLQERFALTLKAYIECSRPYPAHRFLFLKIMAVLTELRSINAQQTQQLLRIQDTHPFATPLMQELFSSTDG

On to `Oc1ccc(Cl)cc1Cc1cc(Cl)ccc1O`, for which the Potency in test [1] is 15.6 µM (active) and 15.4 µM (active) and 18.8 µM (active); in test [2], 69.8 µM (active); in test [8], 44.1 µM (active) and 38.6 µM (active) and 29.8 µM (active); in [10] it was 55.5 µM (active); in [13] it was 3.62 µM (active) and 2.83 µM (active) and 3.09 µM (active); in test [14], 8.11 µM (active) and 5.64 µM (active) and 4.9 µM (active). Moreover, the Potency result in test [3], in [5], in test [6], in test [7], in test [9] and in test [12] was “inactive” each time. Moreover, the outcome in [4] was inactive. Also, in [11], the max activation was -2.03% (inactive).

As to `CC(C(O)c1ccc(O)cc1)N1CCC(Cc2ccccc2)CC1` (stereo not given), the Potency entry in test [1], in test [15], in test [3], in test [5], in test [6] and in test [7] was “inactive” throughout. The Potency entry in [8], in test [9], in [10], in test [16], in test [12] and in [14] was “inactive” in each case. The molecule was called inactive in test [4]. Besides, the max activation in [11] was -2.92% (inactive).

As to `O=Nc1ccc(Nc2ccccc2)cc1`, the Potency in [1] was 54.5 µM (active); in test [8] it was 7.74 µM (active) and 13.7 µM (active); in [16], 61.4 µM (active) and 48.6 µM (active); in [17] it was 28.4 µM (active) and 35.6 µM (active); in [13] it was 5.67 µM (active) and 8.94 µM (active); in test [14], 14.2 µM (active) and 28.3 µM (active). The Potency result in test [3], in test [5], in test [6], in [7] and in [9] was “inactive” throughout. Moreover, the call in test [4] was inactive.

Consider `NC(Cc1ccc(Cl)cc1)C(=O)O` (stereo not given), for which the activity change, negative = inhibition in test [1] was -0.261% [at 0.348 µM] (inactive); in test [17], -0.77% [at 0.435 µM] (inactive); in test [13] it was 18.5% [at 0.435 µM] (inactive); in test [14], 6.61% [at 0.435 µM] (inactive). The activity change, negative = cytotoxicity in [2] was -7.43% [at 0.349 µM] (inactive); in [3], -10.5% [at 0.29 µM] (inactive); in [18], 6.84% [at 0.349 µM] (inactive); in test [10], -2.01% [at 0.349 µM] (inactive). The figures for the activation in [4], in [6] and in test [16] were 0.242% [at 0.29 µM] (inactive), 0.0344% [at 0.218 µM] (inactive) and -5.94% [at 0.349 µM] (inactive), respectively. In test [5], the activity, negative = inhibition was -6.16% [at 0.194 µM] (inactive). Besides, the caspase activation in test [7] is -0.871% [at 0.349 µM] (inactive). Further, the caspase-3/7 activation in [9] is 1.39% [at 0.349 µM] (inactive).

For the molecule `C=C(C)C1CC=C(C)C(OC(C)=O)C1` (stereo not given), the Potency result in test [1], in test [2], in [15], in test [3], in test [18] and in test [7] was “inactive” each time. The Potency entry in [8], in test [9], in test [10], in [13] and in test [14] was “inactive” throughout. In test [4], the molecule was called inactive. The Potency in [17] was 28.1 µM (active) and inactive.

For the molecule `[Cl][In]([Cl])[Cl]`, the Potency entry in [1], in test [3], in [5], in [6], in [18] and in test [7] was “inactive” throughout. Also, the Potency result in [9], in test [10], in test [16], in test [19], in [12] and in test [17] was “inactive” throughout. Also, in [14], the Potency result was “inactive”. In addition, the outcome in test [4] was inactive. Moreover, the max activation in test [11] is -5.91% (inactive). For the same molecule, the Potency entry in test [13] is “inactive and 35.6 µM (active)”.

With `CCOc1ccc2c(c1)C(C)=CC(C)(C)N2`, the Potency entry in test [20], in test [2], in test [15], in test [3], in test [5] and in test [6] was “inactive” in each case. The Potency entry in test [18], in test [7] and in test [10] was “inactive” in each case. Further, the Potency is 60.8 µM (active) and 54.5 µM (active) in test [16]; 11.2 µM (active) and 10 µM (active) in [17]; 7.93 µM (active) and 5.64 µM (active) in test [14].
